The values below come from PubChem BioAssay (EPA / NIEHS).

Each structure is given as a SMILES string. Calls of active or inactive are those of the source. The calls were made as follows: active = hit-call score of the fitted dose curve at least 0.9, where 1 is the maximum; inactive = score below 0.9.

Read-out in this test: Bcl-2 (BID) gene, BID (gene 637)
Put plainly: LTEA_HepaRG_BID: Life Technologies and Expression Analysis (LTEA) Assay for Bcl-2 (BID) gene using HepaRG (AID 2283476). The conditions noted are these: mRNA level, 48 h; actives raise or lower the signal. The procedure: LTEA_HepaRG is a cell based, multiplexed-readout assay that uses HepaRG, a human liver cell line, with measurements taken at 48 hours after chemical dosing on a 96-well plate.LTEA_HepaRG_BID is one of 102 assay component(s) measured in the LTEA HepaRG cell culture assay. It is a marker of Cell proliferation, survival, death.Data from the assay component LTEA_HepaRG_BID was analyzed into 1 endpoint. This assay endpoint, LTEA_HepaRG_BID, was analyzed with bidirectional fitting relative to DMSO as the negative control and baseline of activity. Using a type of inducible reporter, measures of mRNA induction for gain or loss-of-signal activity can be used to understand regulation of transcription factor activity. To generalize the intended target to other relatable targets, this assay endpoint is annotated to the cell cycle intended target family, where the subfamily is Cell proliferation, survival, death.
A total of 1060 chemcials from the ToxCast library were tested in eight-point concentration-response experiments. Cell culture and cytotoxicity assays were conducted at Thermo Fisher Scientific's Custom Services facility (Madison, WI). A single lot of human HepaRG cells (Thermo Fisher Scientific, Frederick, MD) was used for the cell culture experiments. 96-well format collagen type I coated plates of human HepaRG cells were prepared using established methods. Briefly, cryopreserved HepaRG cells were thawed, plated at a density of approximately 100,000 cells/well in HepaRG Thaw, Plate, and General Purpose media (HPRG770, Thermo Fisher Scientific), and incubated for 48 hours. 0.5% DMSO was selected as vehicle control to balance the requisite need of DMSO in HepaRG cultures to maintain differentiation (for example, baseline metabolism, proportions of hepatocytes vs. cholangiocytes), while enabling further hepatic receptor pathway activation (for example, PXR and CAR) in response to chemical exposure. 48 hours after plating, the culture medium was replaced with HepaRG Serum-Free Incudtion Media. Cells were exposed to each test chemical in duplicate and maintained in CO2 incubators for another 48 hours. Chemical plates were thawed to room temperature and 200x concentrations of treatment groups were prepared. 8-point conentration-reponse curves were made with the highest exposure at 100 uM, followed by half-log dilutions, all in 0.5% DMSO. Each test plate contained variouse controls, induction positive controls (1mM phenobarbital), cytotoxicity positive controls ([…] aflatoxin B1), vehicle controls (0.5% DMSO), and total lysis controls (0.5% DMSO). Cell morphology images were taken using an Essen IncuCyte FLR automated microscope, with six 96-well plates imaged in about 24 minutes. Images were captured and exported and JPEG files. Spent culture media was transfered to black-well plates for the LDH assay, and remaining media was sorted at -80 C for later use. Cells were treated with RLT buffer and frozen until shipped for gene expression analysis. Total RNA was isolated from the cell suspension in 75 uL of Buffer RLT (Qiagen, Germantown, MD 20874) by Quintiles/Expression Analysis (Durham, NC) using a custom isolation procedure. Total RNA from each plate well was transferred to a preamplification plate. Fluidigm's 96.96 Dynamic ArrayTM (Fluidigm, Amsterdam, the Netherlands) technology was used for gene expression analyses by quantitative reverse transcription polymerase chain reaction (qRT-PCR, performed by Quintiles/Expression Analysis, Durham, NC)89. Standard TaqManTM Assays (Applied Biosystems/ThermoFisher Scientific, Foster City, CA) were used to assess the expression of 93 genes selected based on their selectivity and sensitivity to important hepatic receptors known to be modulated by environmental chemicals; importance in human hepatocyte functionality; and hepatotoxicity. […]
For `ClC1=C(Cl)[C@]2(Cl)[C@@H]3[C@@H]4C[C@@H]([C@H]5O[C@@H]45)[C@@H]3[C@@]1(Cl)C2(Cl)Cl`, the result was inactive. The same measure, in the same setting: for `ClC1=C(Cl)[C@]2(Cl)[C@@H]3[C@@H](Cl)[C@H]4O[C@H]4[C@@H]3C1(Cl)C2(Cl)Cl` the value was “inactive”; for `CCSC(=O)N(CC)C1CCCCC1`, “inactive”. The same measure, in the same setting: next, `C1CC2OC2CC1C1CO1` (stereo not given): “inactive”. On the same count and under the same terms, for `Oc1ccc(C(c2ccc(O)cc2)(C(F)(F)F)C(F)(F)F)cc1` the value was “inactive”; for `Cc1cc(O)ccc1Cl`, “inactive”.

Consider `ClC1=C(Cl)[C@]2(Cl)[C@@H]3[C@H]4C[C@H]([C@@H]5O[C@H]45)[C@@H]3[C@@]1(Cl)C2(Cl)Cl`, for which the call was inactive. Still for that read-out and setting: for `Nn1cnnc1` the value was “inactive”. As for `Oc1ccc(Cl)cc1Cl`, the AC50 was 12.2 µM (active). Regarding `CCNc1nc(NC(C)C)nc(SC)n1`, the outcome was inactive. Consider `Cc1ccccc1[N+](=O)[O-]`, for which the compound was classed as inactive. Same read-out and setting: next, `O=S(=O)(O)C(F)(F)C(F)(F)C(F)(F)C(F)(F)F`: “inactive”; `COc1ccc(O)c(C(C)(C)C)c1`: “inactive”. On the same count and under the same terms, for `O=C(NC(=O)c1c(F)cccc1F)Nc1cc(Cl)c(OC(F)(F)C(F)F)c(Cl)c1` the value was “inactive”; for `O=C(NC(=O)c1cc(F)c(F)cc1Cl)Nc1cc(F)ccc1N1CCC(C(=O)O)CC1`, “inactive”; for `Clc1ccc(Cl)cc1`, “inactive”.

Regarding `O=C(O)C(F)(F)C(F)(F)C(F)(F)C(F)(F)C(F)(F)F`, the call was inactive.

With `Clc1ccc(C(Cl)(Cl)Cl)cc1`, the call was inactive. `Cc1ccc(O)c(C)c1`: the call was inactive. On the same count and under the same terms, next, `ClC(Cl)=C(c1ccc(Cl)cc1)c1ccc(Cl)cc1`: “inactive”. The same measure, in the same setting: for `CCOCCOC(C)=O` the value was “inactive”; for `CCCCCCCCCc1ccc(O)cc1`, “inactive”; for `C=CC(=O)NCNC(=O)C=C`, “inactive”. For `CN(C)CCO`, the result was inactive.

`Oc1c(Cl)c(Cl)c(Cl)c(Cl)c1Cl`: the AC50 was 4.97 µM (active). With `CC1=C2C[C@H]3[C@@H](CC=C4C[C@@H](O)CC[C@@]43C)[C@@H]2CC[C@]12O[C@@H]1C[C@H](C)CN[C@H]1[C@H]2C`, the compound was called inactive.

As to `C=CC(N)=O`, the call was inactive. Still for that read-out and setting: next, `CCC(=O)O[C@H]1CC[C@H]2[C@@H]3CCC4=CC(=O)CC[C@]4(C)[C@H]3CC[C@]12C`: “inactive”; `O=C(N[C@H]1CN2CCC1CC2)c1cc2ccoc2cn1`: “inactive”. For `CC(c1ccc(O)cc1)(c1ccc(O)cc1)c1ccc(O)cc1`, the AC50 is 3.86 µM (active). `c1cc2ccc3cccc4ccc(c1)c2c34`: the call was inactive. On the same count and under the same terms, for `CCOP(=S)(OCC)SCSC(C)(C)C` the value was “inactive”; for `c1ccc(-c2ccccc2)cc1`, “inactive”. On the same count and under the same terms, next, `COS(=O)(=O)OC`: “inactive”. For `O=C(O)C(F)(F)C(F)(F)C(F)(F)C(F)(F)C(F)(F)C(F)(F)C(F)(F)C(F)(F)C(F)(F)F`, the AC50 is 90.6 µM (active). Take `N#Cc1ccc(N(CC(N)=O)CC(F)(F)F)cc1C(F)(F)F`: the result was inactive.

Consider `CCCCCCCCCC[N+](C)(C)CCCCCCCCCC`, for which the compound was called inactive. On to `O=NN(c1ccccc1)c1ccccc1`, for which the AC50 was 78.2 µM (active). `Cc1cccc(C)c1N`: the compound was called inactive. Still for that read-out and setting: next, `CCCCCCCCOC(=O)c1ccccc1C(=O)OCCCCCCCC`: “inactive”.

Usually AC50 stands for the concentration giving half of the maximal activity seen.
